An excerpt weighted towards active compounds, which were near 0.97% of everything screened.
Six1-Eya2 inh: qHTS Assay for Inhibitors of the Six1/Eya2 Interaction. hit rate 0.56% among 360,000. activity change, % (no concentration beside the values). Homeobox protein SIX1 (Homo sapiens) + Protein phosphatase EYA2 (Homo sapiens), …. AlphaScreen GST-Six1/His-Eya2 binding, biochemical; hits give low values
Target sequence (O00167 whole entry, looked up): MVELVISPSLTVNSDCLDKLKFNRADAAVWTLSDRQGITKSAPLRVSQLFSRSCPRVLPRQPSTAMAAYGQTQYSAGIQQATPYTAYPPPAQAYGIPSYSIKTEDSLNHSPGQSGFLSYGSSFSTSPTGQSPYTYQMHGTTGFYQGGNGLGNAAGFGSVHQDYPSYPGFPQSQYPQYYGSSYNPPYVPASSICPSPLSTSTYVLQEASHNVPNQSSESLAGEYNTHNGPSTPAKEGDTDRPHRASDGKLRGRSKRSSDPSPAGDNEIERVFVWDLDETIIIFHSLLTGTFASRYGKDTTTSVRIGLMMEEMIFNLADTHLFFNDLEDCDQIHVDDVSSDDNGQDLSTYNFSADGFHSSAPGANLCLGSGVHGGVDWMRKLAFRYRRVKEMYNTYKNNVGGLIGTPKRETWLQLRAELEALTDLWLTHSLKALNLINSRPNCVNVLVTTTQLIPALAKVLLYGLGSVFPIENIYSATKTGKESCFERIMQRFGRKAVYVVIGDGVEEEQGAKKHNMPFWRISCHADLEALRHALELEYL
Target sequence (Q15475 whole entry, looked up): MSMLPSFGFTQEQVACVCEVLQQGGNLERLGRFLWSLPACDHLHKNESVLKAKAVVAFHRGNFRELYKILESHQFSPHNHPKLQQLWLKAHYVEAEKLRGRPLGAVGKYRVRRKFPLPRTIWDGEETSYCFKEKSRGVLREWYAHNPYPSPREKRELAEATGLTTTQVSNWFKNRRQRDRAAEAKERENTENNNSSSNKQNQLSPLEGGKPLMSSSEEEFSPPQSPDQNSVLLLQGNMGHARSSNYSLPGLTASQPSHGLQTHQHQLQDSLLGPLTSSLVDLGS
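Homogeneous AlphaScreen proximity assay pairing GST-Six1 with His-tagged Eya2 (added as 5X mix: 250 nM and 500 nM) in 50 mM Tris pH 8.0, 300 mM NaCl, 1 mM TCEP. Glutathione donor and nickel acceptor beads; 1 h, 37 °C, dark.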
PI4K2A block: qHTS for small molecular inhibitors of PI4K2A | Phosphatidylinositol 4-kinase type 2-alpha (Homo sapiens), Q9BTU6 | purified PI4K2A, ADP-Glo luminescence, 1 h; hits give low values | activity change, negative = inhibition, % at 76.9 µM | hit rate 0.13% among 420,000; in the data active means activity change below about -50%; inconclusive means mostly about -30% to -49%
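ADP-Glo luminescence measured ADP generated by PI4K2A enzyme (4 ug/mL before mixing) with 1.2 mM PI substrate (pre-mix) and 300 microM ATP (pre-mix). Tris pH7.5 buffer with MgCl2, Triton X-100; 1 h reaction at ambient temperature.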
CCT modulator: High-Throughput Screening for Modulators of Cytosolic Chaperonin Activity; AID 651819, 2012; hit rate 0.3% among 360,000; activity change, % (no concentration beside the values), hits read low; purified chaperonin ATPase assay, HTRF ADP detection, 30 min; in the data active means activity change below about -30%
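TRiC (40 or 20 nM final, by batch activity) in 30 mM Tris pH 7.4, 100 mM KCl, 5 mM MgCl2, 1 mM DTT was treated with compound at 76 uM single dose, then 10 uM ATP, 30 min at 37 °C. ADP was read by HTRF Transcreener.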
CtBP-E1A blk: qHTS Assay for Inhibitors of the CtBP/E1A Interaction. AlphaScreen GST-E1A/His-CtBP binding, 1536-well; hits give low values. CtBP / adenovirus E1A interaction (AlphaScreen). hit rate 0.49% among 340,000. activity change, % (concentration not given with the values). AID 651724, 2012
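Homogeneous bead-based format: GST-tagged E1A captured on glutathione donor beads, His-tagged CtBP on nickel acceptor beads; compounds precede bead addition by 2 h at 37 °C.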
Eya2 phos inh: qHTS Assay for Inhibitors of the Phosphatase Activity of Eya2. Protein phosphatase EYA2 (Homo sapiens), O00167. hit rate 0.006% among 330,000. Potency, µM (doses to about 76.9 µM), actives largely listed as inhibitors. recombinant Eya2, OMFP fluorescence dephosphorylation (OMFP is methylfluorescein phosphate)
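Eya2 (0.2 uM) preincubated 10 min at ambient with compound, then OMFP substrate added at 50 uM; 10 min reaction in 50 mM HEPES pH 7.5, 50 mM NaCl, 5 uM MgCl2, 0.05% BSA, 1 mM DTT. Fluorescence read at Ex 485/Em 525 nm.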
Hits are given with their value; n = inactive; u = inconclusive; x = no result shown. Unless noted, no stated cut-off is given here; in the data, active means activity change below about -65%; inconclusive means mostly about -30% to -63%; inactive means weaker than that.

SMILES	Six1-Eya2 inh	PI4K2A block	CCT modulator	CtBP-E1A blk	Eya2 phos inh
O=C(NCc1ccccc1)c1sc(=S)n2c1[nH]c(=O)c1ccccc12	n	n	n	n	n
CN(C)CCCO[C@@H]1[C@H]2OC(C)(C)O[C@H]2O[C@@H]1[C@H](O)CO	n	n	-88	n	n
O=C(OC1CCOC1=O)c1cc(-c2cccs2)nc2ccccc12 (configuration not stated)	n	n	-74.0	n	n
CCn1c(=O)cc(OCC(=O)N2CCN(c3ccc(C)cc3)C(C)C2)c2ccccc21 (configuration not stated)	x	n	x	x	x
Cc1cc2nc(-c3ccc[nH]c3=O)[nH]c2cc1C	n	-66	n	x	n
Cc1ccc(/C=N/n2c(-c3ccccc3)csc2=S)cc1	x	n	x	x	x
COc1ccc(CC(=O)NCc2nc3cccnc3n2Cc2ccc(C)cc2)cc1OC	x	n	x	x	x
COC1=C(Nc2ccc(O)cc2)C(=O)c2ccccc2C1=O	u	u	n	u	n
O=C(N[C@@H](Cc1ccccc1)C(=O)NCP(=O)(O)OC(Cc1ccccc1)C(=O)O)OCc1ccccc1 (some centres not stated)	x	n	x	x	x
O=C(N/N=C/c1cc([N+](=O)[O-])ccc1O)c1ccc2c(c1)OCCO2	-81	n	n	n	n
COc1cc2c(cc1OC)-c1cc(Nc3ccc(N(C)C)cc3)nc(=O)n1CC2	-68.5	n	n	-68.6	n
COc1cccc(NC(=O)CSc2nnc(COc3ccc(Cl)cc3)o2)c1	x	n	x	x	x
COc1ccccc1C1=NN(C2=NN=C(N)Cc3ncnn32)C(O)(C(F)(F)F)C1 (configuration not stated)	u	n	n	-65.3	n
C/C(=N\Nc1ccc2nncn2n1)c1ccco1	n	n	n	n	n
Cc1ccc(NC(=O)c2cc3c(=O)n(Cc4ccco4)ccc3nc2C)cc1C	x	n	x	x	x
O=C(N/N=C/c1ccccc1O)c1ccncc1	-92	n	n	-92	n
COc1cnc(-c2ccccn2)nc1Sc1ccc(F)cc1	u	n	n	-72	n
O=C(COc1ccc(F)cc1)Nc1nc(-c2ccccn2)cs1	-84	n	n	u	n
Cc1c(C(=O)N/N=C/c2ccc(-c3ccccc3[N+](=O)[O-])o2)sc(N)c1C#N	u	n	n	n	n
Cc1oc(-c2ccccc2F)nc1CN1CCC(C(=O)NCCc2ccccc2)CC1	x	n	x	x	x
CCC(=O)N1CCc2cc(S(=O)(=O)CCC(=O)NCc3ccc(F)cc3)ccc21	x	n	x	x	x
COC(=O)c1sc(S(=O)(=O)N2CCC(C(N)=O)CC2)c(C(=O)OC)c1C	n	n	-33	n	n
CN(C)c1ccc(CNC(=O)C2Cc3c(-c4ccccc4Oc4ccccc4)ccnc3O2)cc1 (configuration not stated)	-66	n	n	u	x
Cc1ccc(C(=O)N/C(=C\c2ccco2)C(=O)NCCCn2ccnc2)cc1C	-80.6	n	n	n	n
CCCn1c(O)c(N=NC(=O)CNC(=O)/C=C/c2ccc(OC)cc2)c2ccccc21	n	n	n	n	n
SMILES	Six1-Eya2 inh	PI4K2A block	CCT modulator	CtBP-E1A blk	Eya2 phos inh
CCCCn1c(N)c(N(CC(C)C)C(=O)c2cccc(S(=O)(=O)N3CCCCCC3)c2)c(=O)[nH]c1=O	n	n	-81	n	n
NC(=O)C1(N2CCCCC2)CCN(CCCN2c3ccccc3CCc3ccc(Cl)cc32)CC1	x	n	x	x	x
CCOC(=O)c1c(-c2ccc(C)cc2)csc1NC(=O)c1cc(=O)c2cc(Cl)ccc2o1	x	n	x	x	x
CC(C)(C)c1ccc(-c2nnc(SCC(=O)Nc3ccc(S(=O)(=O)Nc4nccs4)cc3)n2Cc2ccco2)cc1	x	-56.3	x	x	x
N=c1c2c(ccn1CCCc1ccccc1)Oc1ccc3ccccc3c1C2c1ccccc1 (configuration not stated)	x	n	x	x	x
COc1cc(N=Nc2cccc(S(N)(=O)=O)c2)c2ccccc2c1N	u	n	n	-71	n
CCc1ccc(-n2c(=O)c3sc4ccccc4c3n(CC(=O)N3CCCC3)c2=O)cc1	x	n	x	x	x
Nc1c(C(=O)Nc2ccc(Cl)c(C(=O)O)c2)sc2nc3c(cc12)CCCC3	-74.3	n	n	-78.4	n
C=CCn1c(=O)n([C@@H]2O[C@H](CO)[C@@H](O)[C@H]2O)c2nc(N)[nH]c(=O)c21	x	n	x	x	x
